For eight compounds, outcome and AC50 results are on record in PubChem BioAssay (EPA / NIEHS).

The structures appear in SMILES notation. “And” between values parts separate entries of the source, which are not always exact repeats. Equal values may be shown once. Some compounds were tested as several samples or in several runs, with calls that do not always agree. The source made the active and inactive calls. Rule for the calls: active = hit-call score of the fitted dose curve at least 0.9, where 1 is the maximum; inactive = score below 0.9.

Read-out in assay [1]: TIMP metallopeptidase inhibitor 1 (TIMP1), TIMP1 (gene 7076)
Kind of assay: BSK_MyoF_TIMP1: BioMAP Diversity Plus: MyoF Assay for TIMP metallopeptidase inhibitor 1 (TIMP1) Biomarker Activity (AID 2284269). Particulars: primary human lung fibroblasts. Put shortly: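 Primary human lung fibroblasts, MyoF multiplex system; chemical exposure 24 h; TIMP-1 by ELISA; positive fitting direction vs DMSO control.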

Read-out in assay [2]: Intercellular Adhesion Molecule 1 (ICAM1), ICAM1 (gene 3383)
Kind of assay: BSK_BE3C_ICAM1: BioMAP Diversity Plus: BE3C Assay for Intercellular Adhesion Molecule 1 (ICAM1) Biomarker Activity (AID 2284278).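 For outcome: cell-surface ICAM-1 protein level quantified by ELISA.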 Particulars: primary human bronchial epithelial cells. Put shortly: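 hu bronchial epithelial primary cells, 24 h cpd exposure, ICAM-1 ELISA; gain-of-signal fit vs DMSO baseline.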

Read-out in assay [3]: Interferon-inducible T-cell alpha chemoattractant (ITAC), CXCL11 (gene 6373)
Description: BSK_BE3C_ITAC: BioMAP Diversity Plus: BE3C Assay for Interferon-inducible T-cell alpha chemoattractant (ITAC) Biomarker Activity (AID 2284279). Conditions: primary human bronchial epithelial cells. A digest of the protocol:
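Steps: dose human bronchial epithelial cells with chemical; incubate 24 h; measure I-TAC by ELISA; fit endpoint in positive direction against DMSO control. Cytotoxicity was checked in parallel cultures by SRB staining at harvest.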

Read-out in assay [4]: Interleukin-8 (IL8), CXCL8 (gene 3576)
Description: BSK_BE3C_IL8: BioMAP Diversity Plus: BE3C Assay for Interleukin-8 (IL8) Biomarker Activity (AID 2284280). Conditions: primary human bronchial epithelial cells. A digest of the protocol:
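Dose human bronchial epithelial cells with chemical; incubate 24 h; quantify IL-8 by ELISA; fit response upward versus DMSO controls.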

Read-out in assay [5]: Epidermal growth factor receptor (EGFR), EGFR (gene 1956)
Kind of assay: BSK_BE3C_EGFR: BioMAP Diversity Plus: BE3C Assay for Epidermal growth factor receptor (EGFR) Biomarker Activity (AID 2284281). Particulars: primary human bronchial epithelial cells. A digest of the protocol:
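ELISA read-out of EGFR levels on human bronchial epithelial primary cells collected 24 h post-dosing. DMSO served as negative control and baseline for gain-of-signal fitting.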

Read-out in assay [6]: KRT18 (gene 3875)
Kind of assay: BSK_BE3C_Keratin818: BioMAP Diversity Plus: BE3C Assay for Keratin 818 Biomarker Activity (AID 2284282). Particulars: primary human bronchial epithelial cells. Put shortly:
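In this multiplexed primary-cell system, bronchial epithelial cells were dosed and harvested at 24 h. Keratin 8/18 was determined by ELISA and analysed for increases over DMSO controls.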

Read-out in assay [7]: Matrix Metallopeptidase 9 (MMP9), MMP9 (gene 4318)
Description: BSK_BE3C_MMP9: BioMAP Diversity Plus: BE3C Assay for Matrix Metallopeptidase 9 (MMP9) Biomarker Activity (AID 2284283). Particulars: primary human bronchial epithelial cells. A digest of the protocol:
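Human primary bronchial epithelial cells in the BE3C system were dosed with compound for 24 h. MMP-9 was measured by ELISA, and the positive-direction response was fitted relative to DMSO as baseline. Parallel SRB staining gauged cytotoxicity.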

Read-out in assay [8]: Plasminogen activator inhibitor-1 (PAI1), SERPINE1 (gene 5054)
Kind of assay: BSK_CASM3C_PAI1: BioMAP Diversity Plus: CASM3C Assay for Plasminogen activator inhibitor-1 (PAI1) Biomarker Activity (AID 2284284). Conditions: primary human coronary artery smooth muscle cells.

Read-out in assay [9]: Monocyte Chemoattractant Protein-1 (MCP1), CCL2 (gene 6347)
Kind of assay: BSK_hDFCGF_MCP1: BioMAP Diversity Plus: hDFCGF Assay for Monocyte Chemoattractant Protein-1 (MCP1) Biomarker Activity (AID 2284285). Particulars: primary human foreskin fibroblasts. A digest of the protocol: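 MCP-1 ELISA readout was taken 24 hours after dosing primary human dermal fibroblasts in the hDFCGF system, with DMSO as baseline. Parallel sulforhodamine B staining of total protein tracked overt cytotoxicity.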

Read-out in assay [10]: Intercellular Adhesion Molecule 1 (ICAM1), ICAM1 (gene 3383)
Description: BSK_hDFCGF_ICAM1: BioMAP Diversity Plus: hDFCGF Assay for Intercellular Adhesion Molecule 1 (ICAM1) Biomarker Activity (AID 2284287). Particulars: primary human foreskin fibroblasts. A digest of the protocol: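 ICAM-1 ELISA readout 24 h after dosing, DMSO as baseline, in human dermal foreskin fibroblast cultures. Cytotoxicity checked in parallel wells by SRB staining (0.1% SRB, 10% TCA fixation, 560 nm).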

Read-out in assay [11]: Matrix Metallopeptidase 1 (MMP1), MMP1 (gene 4312)
Description: BSK_BF4T_MMP1: BioMAP Diversity Plus: BF4T Assay for Matrix Metallopeptidase 1 (MMP1) Biomarker Activity (AID 2284270). Particulars: primary human bronchial epithelial cells with fibroblasts. Put shortly:
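MMP-1 quantified by ELISA in primary human bronchial epithelial/dermal fibroblast co-cultures, 24 hours post-dosing, with DMSO as baseline; parallel sulforhodamine B staining (560 nm) tracks overt cytotoxicity.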

Read-out in assay [12]: Matrix Metallopeptidase 3 (MMP3), MMP3 (gene 4314)
Kind of assay: BSK_BF4T_MMP3: BioMAP Diversity Plus: BF4T Assay for Matrix Metallopeptidase 3 (MMP3) Biomarker Activity (AID 2284271). Particulars: primary human bronchial epithelial cells with fibroblasts. A digest of the protocol: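 MMP-3 level read by ELISA after 24 h chemical exposure of bronchial epithelial cell/dermal fibroblast co-cultures, fitted upward relative to DMSO. Parallel cultures stained with 0.1% SRB after TCA fixation gauge overt cytotoxicity.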

Read-out in assay [13]: Tissue plasminogen activator (tPA), PLAT (gene 5327)
Description: BSK_BF4T_tPA: BioMAP Diversity Plus: BF4T Assay for Tissue plasminogen activator (tPA) Biomarker Activity (AID 2284272). Conditions: primary human bronchial epithelial cells with fibroblasts. Put shortly: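 tPA level quantified by ELISA at 24 h post-treatment in bronchial epithelial/dermal fibroblast co-cultures, gain of signal scored against DMSO baseline. Parallel cultures stained with 0.1% SRB (560 nm) to flag overt cytotoxicity.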

Read-out in assay [14]: Plasminogen Activator Inhibitor-1 (PAI1), SERPINE1 (gene 5054)
Description: BSK_BF4T_PAI1: BioMAP Diversity Plus: BF4T Assay for Plasminogen Activator Inhibitor-1 (PAI1) Biomarker Activity (AID 2284273). Conditions: primary human bronchial epithelial cells with fibroblasts. A digest of the protocol: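 PAI-1 levels quantified by ELISA 24 h post-dosing in bronchial epithelial cell plus dermal fibroblast cultures. Signal gain referenced to DMSO baseline. Sulforhodamine B total-protein staining of parallel wells checked cytotoxicity.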

The nature of assay [15]: BSK_BF4T_SRB: Viability Assessment in the BioMAP Diversity Plus: BF4T Assay (AID 2284274). Particulars: primary human bronchial epithelial cells with fibroblasts. Put shortly: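 Cytotoxicity measured as total protein: cells fixed with 10% TCA, stained with 0.1% SRB, read at 560 nm. Bronchial epithelial/dermal fibroblast co-culture, 24 h after dosing, with positive-direction fitting relative to DMSO.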

Read-out in assay [16]: urokinase Plasminogen Activator (uPA), PLAU (gene 5328)
Description: BSK_BF4T_uPA: BioMAP Diversity Plus: BF4T Assay for urokinase Plasminogen Activator (uPA) Biomarker Activity (AID 2284275). Particulars: primary human bronchial epithelial cells with fibroblasts. Put shortly:
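uPA levels measured by ELISA at 24 hours in BF4T cultures (bronchial epithelial cells plus dermal fibroblasts) and compared with DMSO; cytotoxicity tracked in parallel cultures by sulforhodamine B staining.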

Read-out in assay [17]: Matrix Metallopeptidase 9 (MMP9), MMP9 (gene 4318)
Description: BSK_BF4T_MMP9: BioMAP Diversity Plus: BF4T Assay for Matrix Metallopeptidase 9 (MMP9) Biomarker Activity (AID 2284276). Conditions: primary human bronchial epithelial cells with fibroblasts. Put shortly: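 MMP-9 levels were measured by ELISA after 24 h exposure of bronchial epithelial cell/dermal fibroblast co-cultures, with DMSO as baseline. Parallel cultures were stained with 0.1% SRB after TCA fixation, read at 560 nm, to flag overt cytotoxicity.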

Read-out in assay [18]: Interleukin-8 (IL8), CXCL8 (gene 3576)
Description: BSK_IMphg_IL8: BioMAP Diversity Plus: IMphg Assay for Interleukin-8 (IL8) Biomarker Activity (AID 2284277). Particulars: primary human endothelial cells with macrophages. A digest of the protocol: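 IL-8 levels were measured by ELISA 24 h after dosing in primary human venular endothelial cell–macrophage cultures, referenced to DMSO; parallel SRB staining monitored overt cytotoxicity.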

Read-out in assay [19]: Vascular cell adhesion molecule 1 (VCAM1), VCAM1 (gene 7412)
Description: BSK_IMphg_VCAM1: BioMAP Diversity Plus: IMphg Assay for Vascular cell adhesion molecule 1 (VCAM1) Biomarker Activity (AID 2284286). Conditions: primary human endothelial cells with macrophages. A digest of the protocol:
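ELISA read-out of VCAM-1 on venular endothelial cell/macrophage co-cultures at 24 h post-treatment, with DMSO as baseline and positive-direction fitting. Parallel sulforhodamine B total-protein staining (560 nm) served as the overt cytotoxicity measure.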

Read-out in assay [20]: CD40, CD40 (gene 958)
Kind of assay: BSK_IMphg_CD40: BioMAP Diversity Plus: IMphg Assay for CD40 Biomarker Activity (AID 2284288). Particulars: primary human endothelial cells with macrophages. Put shortly:
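ELISA read-out of cell-surface CD40 at 24 h in human venular endothelial cell/macrophage co-cultures. Activity fitted in the positive direction against DMSO; parallel SRB staining (560 nm) gauges overt cytotoxicity.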

Take `CCOC(=O)C1=NN(c2ccc(Cl)cc2Cl)C(C)(C(=O)OCC)C1` (stereo unspecified): in assay [1], the result was inactive.
Still for that read-out and setting: for `Oc1ccc(/C=C/c2cc(O)cc(O)c2)cc1` the value was “inactive”.
As for `Oc1ccccc1Cc1ccccc1O`, the outcome in assay [2], in [3], in assay [4], in assay [5], in assay [6] and in assay [7] was inactive. Besides, the outcome in [8], in assay [9] and in assay [10] was inactive. In addition, in assay [7], the concentration at half-maximal activity (AC50) (usually the midpoint of the concentration-response curve, whichever way the signal moves) is 20 µM (active).
Regarding `CCCCCCCCCCCC(=O)N(C)CC(=O)O`, the outcome in assay [2], in [3], in [4], in [5], in assay [6] and in [7] was inactive. For the same compound, the result in assay [8], in assay [9] and in assay [10] was inactive. The concentration at half-maximal activity (AC50) in assay [9] was 5.84 µM (active).
For the compound `CCc1cccc(C)c1N(C(=O)CS(=O)(=O)O)C(C)COC` (stereo unspecified), in assay [1], the outcome was inactive.
Regarding `CCCC(C)C(=O)OCC` (stereo unspecified), the result in assay [2], in assay [3], in assay [4], in assay [5], in assay [6] and in assay [7] was inactive. Besides, the outcome in [8], in assay [9] and in [10] was inactive.
As for `O=C(O)C(F)(F)C(F)(F)C(F)(F)C(F)(F)C(=O)O`, the result in [11], in assay [12], in assay [13], in assay [14], in [15] and in [16] was inactive. Further, the outcome in assay [17], in [18], in assay [2], in assay [3], in [4] and in assay [5] was inactive. Moreover, the result in assay [6], in assay [7], in [8], in assay [9], in [19] and in assay [10] was inactive. Besides, the outcome in assay [20] was inactive.
`c1ccc(Nc2cccc3ccccc23)cc1`: the half-maximal activity concentration (AC50) in assay [2] is 12.7 µM (active); in assay [3] it was 27.2 µM (active) and 30.3 µM (active); in [5], 17.6 µM (active) and 37 µM (active); in assay [6] it was 20 µM (active); in assay [7], 20 µM (active) and 26.6 µM (active); in assay [9] it was 20.8 µM (active) and 14.2 µM (active). Further, in [10], the AC50 was 33.6 µM (active) and 34.1 µM (active). The result in assay [2], in assay [4] and in assay [8] was inactive.
